In PubChem BioAssay (Tox21):
Records with an inconclusive call do not appear. The source made the active and inactive calls. Unless noted, calls follow the shape of the dose curve; as a rule, active = well fitted curve in the direction sought with a large enough effect in the repeat runs; inconclusive = weak or mixed curves; inactive = no such curve, though single readings can be large; an effect the other way counts as inactive or inconclusive.

Assays:
[1] = A CellTox Green Cytotoxicity Assay to monitor cytotoxicity in HepG2 cells - 0 hour (AID 1224882); also: nearly all actives have a fitted effect of over 35% in size
Procedure, shortened: (§1)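 Nonlytic assay: viable cells exclude the dye, so fluorescence scales with cell death. HepG2 at 600 cells/well, compounds added after 5 h, signal read across 40 h.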

[2] = A CellTox Green Cytotoxicity Assay to monitor cytotoxicity in HEK293 cells - 8 hour (AID 1224884); also: nearly all actives have a fitted effect of over 35% in size; also: potency is read from the fitted curve at half-maximal effect
Procedure, shortened: (§2)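 Seeding of HEK293 cells together with cytotoxicity dye preceded a 5 h incubation at 37 C/5% CO2. Test compounds in DMSO were then added and fluorescence monitored across 40 h.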

[3] = qHTS RealTime-Glo MT Cell Viability Assay in HepG2 cells - 16 hour (AID 1224885); also: nearly all actives have a fitted effect of over 50% in size
Procedure, shortened: (§3)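 Tox21 10K library screened in qHTS format on HepG2 cells carrying RealTime-Glo reagents. Compounds were added after a 5 h preincubation, and the luminescent signal from continuous culture was measured repeatedly during 40 h treatment.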

[4] = qHTS RealTime-Glo MT Cell Viability Assay in HEK293 cells - 8 hour (AID 1224887); also: nearly all actives have a fitted effect of over 50% in size; also: potency is read from the fitted curve at half-maximal effect
Procedure, shortened: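 Tox21 screen in HEK293 using RealTime-Glo MT chemistry, with cells and reagent co-dispensed. Luminescence proportional to viable cell number was captured at intervals during 40 h compound exposure at 37 C.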

[5] = A CellTox Green Cytotoxicity Assay to monitor cytotoxicity in HEK293 cells - 16 hour (AID 1224888); also: nearly all actives have a fitted effect of over 35% in size
Procedure, shortened: as §2

[6] = qHTS assay to identify small molecule antagonists of the estrogen receptor alpha (ER-alpha) signaling pathway using the BG1 cell line in the presence of 0.1 nM 17-beta-estradiol - cell viability counter screen (AID 1259241); also: nearly all actives have a fitted effect of over 40% in size; also: potency is read from the fitted curve at half-maximal effect
Procedure, shortened: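 In this screen, hormone-deprived VM7Luc4E2 cells were seeded at 4,000 per well, dosed with compound and 0.1 nM estradiol final, and incubated 22 hr at 37C and 5% CO2; fluorogenic live-cell protease signal reported viability.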

[7] = molecular target: Androgen receptor (Homo sapiens) (UniProt P10275); assay: qHTS assay to identify small molecule antagonists of the androgen receptor (AR) signaling pathway using the MDA cell line in the presence of 0.5 nM R1881 (AID 1259243); also: potency is read from the fitted curve at half-maximal effect; nearly all actives have a fitted effect of over 50% in size
Sequence of Androgen receptor (Homo sapiens) (P10275 whole entry, looked up): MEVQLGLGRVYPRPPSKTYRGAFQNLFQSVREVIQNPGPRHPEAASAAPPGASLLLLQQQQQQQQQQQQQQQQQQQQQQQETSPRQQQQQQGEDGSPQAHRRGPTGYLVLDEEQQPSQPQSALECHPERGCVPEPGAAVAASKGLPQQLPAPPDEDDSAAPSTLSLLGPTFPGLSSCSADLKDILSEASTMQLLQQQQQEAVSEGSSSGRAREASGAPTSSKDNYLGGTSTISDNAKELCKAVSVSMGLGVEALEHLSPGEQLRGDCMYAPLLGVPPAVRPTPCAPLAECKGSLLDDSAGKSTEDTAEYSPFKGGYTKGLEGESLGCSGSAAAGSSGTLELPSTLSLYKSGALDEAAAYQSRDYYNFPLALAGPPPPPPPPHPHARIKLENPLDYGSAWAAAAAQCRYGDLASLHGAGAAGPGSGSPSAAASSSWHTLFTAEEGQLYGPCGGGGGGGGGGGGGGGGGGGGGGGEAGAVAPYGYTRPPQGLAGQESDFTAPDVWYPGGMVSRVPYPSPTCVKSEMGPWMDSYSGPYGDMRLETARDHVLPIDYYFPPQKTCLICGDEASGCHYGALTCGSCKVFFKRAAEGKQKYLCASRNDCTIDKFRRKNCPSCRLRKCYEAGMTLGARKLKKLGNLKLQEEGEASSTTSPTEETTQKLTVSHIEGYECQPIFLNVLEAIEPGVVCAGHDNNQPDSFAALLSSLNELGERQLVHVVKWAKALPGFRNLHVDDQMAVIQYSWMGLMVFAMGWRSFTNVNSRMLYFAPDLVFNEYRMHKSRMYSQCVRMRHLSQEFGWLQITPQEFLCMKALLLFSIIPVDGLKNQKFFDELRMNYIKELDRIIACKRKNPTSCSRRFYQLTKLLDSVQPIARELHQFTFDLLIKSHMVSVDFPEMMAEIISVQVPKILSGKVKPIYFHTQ
Procedure, shortened: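 We exposed MDA-kb2 cells to compounds under 0.5 nM R1881 stimulation for 16 hr at 37C and quantified MMTV-driven luciferase by luminescence.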

[8] = molecular target: Estrogen receptor (Homo sapiens) (UniProt P03372); assay: qHTS assay to identify small molecule antagonists of the estrogen receptor alpha (ER-alpha) signaling pathway using the BG1 cell line in the presence of 0.1 nM 17-beta-estradiol (AID 1259244); also: nearly all actives have a fitted effect of over 50% in size; also: potency is read from the fitted curve at half-maximal effect
Sequence of Estrogen receptor (Homo sapiens) (P03372 whole entry, looked up): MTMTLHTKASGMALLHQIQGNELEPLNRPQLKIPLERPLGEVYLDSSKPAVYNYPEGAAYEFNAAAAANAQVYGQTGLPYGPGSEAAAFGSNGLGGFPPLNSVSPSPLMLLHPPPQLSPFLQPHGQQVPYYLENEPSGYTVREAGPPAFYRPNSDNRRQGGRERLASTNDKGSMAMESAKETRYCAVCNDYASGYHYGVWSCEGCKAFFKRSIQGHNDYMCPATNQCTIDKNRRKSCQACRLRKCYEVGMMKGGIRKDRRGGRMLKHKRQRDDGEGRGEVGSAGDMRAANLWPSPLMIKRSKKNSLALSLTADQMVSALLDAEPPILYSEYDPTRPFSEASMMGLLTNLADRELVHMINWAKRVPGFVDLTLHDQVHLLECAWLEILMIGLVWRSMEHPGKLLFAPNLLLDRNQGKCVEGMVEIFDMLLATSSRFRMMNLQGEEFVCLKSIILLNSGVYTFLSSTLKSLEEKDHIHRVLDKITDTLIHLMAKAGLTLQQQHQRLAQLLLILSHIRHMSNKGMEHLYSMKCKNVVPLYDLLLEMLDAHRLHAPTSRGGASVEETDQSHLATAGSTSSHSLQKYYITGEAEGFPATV
Procedure, shortened: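 VM7Luc4E2; 4xERE-luciferase; 0.1 nM E2 final; 22 h co-incubation, 37C; ONE-Glo luminescence after 30 min at room temperature.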

[9] = qHTS assay to identify small molecule HDAC inhibitors (AID 1259364);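 also: wild-type HCT-116 cells with endogenous class I/II HDAC activity; top concentration of the series differs between compounds; nearly all actives have a fitted effect of over 45% in size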
Procedure, shortened: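 Relative class I and II HDAC activity is taken from the luminogenic signal in HCT-116 cells, with compound exposure 2 hr and reagent development 30 min at room temperature.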

[10] = qHTS assay to identify small molecule HDAC inhibitors - cell viability counter screen (AID 1259365)
Procedure, shortened: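 Measured quantity is CellTiter-Glo luminescence from wild-type HCT-116 cells after compound incubation of 2hr at 37C, 5% CO2; reagent developed 30min at room temperature.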

[11] = qHTS assay to identify small molecule agonists of the sonic hedgehog signaling (Shh) pathway - cell viability counter screen (AID 1259366); also: nearly all actives have a fitted effect of over 50% in size; also: potency is read from the fitted curve at half-maximal effect
Procedure, shortened: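 In quantitative high-throughput format, 3T3 Gli1-Luc cells were exposed to compounds for 24hr and multiplexed for viability using CellTiter-Fluor, incubated 1hr at 37C before the fluorescence read.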

[12] = qHTS assay to identify small molecule agonists of the sonic hedgehog signaling (Shh) pathway (AID 1259368; calls by dose curve;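 also: NIH/3T3-derived 3T3Gli1-Luc cells carrying a stable Gli1-driven firefly luciferase reporter; series mostly up to about 92 µM; nearly all actives have a fitted effect of over 15% in size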)
Procedure, shortened: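 Mouse fibroblast (NIH/3T3) reporter cells with stably integrated Gli1-Luc were treated 24 hr with compound; firefly luciferase luminescence served as the read-out.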

[13] = qHTS assay to identify small molecule antagonists of the sonic hedgehog signaling (Shh) pathway (AID 1259369; calls by dose curve; also: nearly all actives have a fitted effect of over 45% in size; also: potency is read from the fitted curve at half-maximal effect)
Procedure, shortened: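 Conditioned medium drives Shh signalling in 3T3Gli1-Luc cells; compounds in DMSO co-applied, 24hr at 37 C, then luciferase luminescence.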

[14] = qHTS RealTime-Glo MT Cell Viability Assay in HEK293 cells - 24 hour (AID 1224886); also: nearly all actives have a fitted effect of over 50% in size; also: potency is read from the fitted curve at half-maximal effect
Procedure, shortened: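 Luminescence generated by NanoLuc from substrate produced by living HEK293 cells served as the viability signal. Each value reflects the reading at its stated time point during continuous 40 h compound exposure at 37 C.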

[15] = qHTS RealTime-Glo MT Cell Viability Assay in HepG2 cells - 0 hour (AID 1224889); also: nearly all actives have a fitted effect of over 50% in size
Procedure, shortened: as §3

[16] = qHTS assay to identify small molecule phospholipidosis (PLD) inducers (AID 1259344; active = well fitted curve in the direction sought with a large enough effect; an effect the other way counts as inactive or inconclusive)
Procedure, shortened: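 Fluorescent phospholipid staining (LipidTOX Red) measured by automated microscopy in fixed HepG2 cells after 24 h treatment; nuclei counterstained with Hoechst 33342; amiodarone as reference inducer.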

[17] = qHTS assay to identify small molecule antagonists of the sonic hedgehog signaling (Shh) pathway - cell viability counter screen (AID 1259367); also: nearly all actives have a fitted effect of over 55% in size; also: potency is read from the fitted curve at half-maximal effect
Procedure, shortened: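 Using CellTiter-Fluor, viability of Gli1-Luc reporter 3T3 cells is read by fluorescence in the wells used for the Shh luciferase assay. Treatment lasts 23 hr with conditioned medium, then reagent 1 hr at 37C.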

[18] = A CellTox Green Cytotoxicity Assay to monitor cytotoxicity in HepG2 cells - 8 hour (AID 1224890); also: nearly all actives have a fitted effect of over 45% in size
Procedure, shortened: as §1

[19] = qHTS assay to identify small molecule antagonists of the androgen receptor (AR) signaling pathway using the MDA cell line in the presence of 0.5 nM R1881 - cell viability counter screen (AID 1259242); also: nearly all actives have a fitted effect of over 45% in size; also: potency is read from the fitted curve at half-maximal effect
Procedure, shortened: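 R1881 at 0.5 nM final stimulated MDA-kb2 cells during 16 hr compound treatment at 37C. Cytotoxicity read: CellTiter-Fluor fluorescence after 30 min.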

Measured: Potency

Oc1cc(Cl)c(Cl)c(Cl)c1
active: [7] 46.1 µM | [8] 41 µM | [13] 13 µM
inactive: [1] | [2] | [3] | [4] | [5] | [6] | [9] | [10] | [11] | [12]

CC1CCC(C(C)C)C(OC(=O)c2ccccc2N)C1 (stereo not given)
inactive: [1] | [3] | [15] | [6] | [16] | [9] | [17] | [12]
active: [2] 48.3 µM | [14] 34.2 µM | [13] 26.9 µM

Cc1cc(C(C)(C)c2cc(C)c(O)c(C)c2)cc(C)c1O
inactive: [1] | [2] | [5] | [15] | [18] | [6] | [19] | [9] | [10] | [17] | [12] | [13]
active: [14] 21.2 µM

CC(C)(C)c1cc([N+](=O)[O-])cc(C(C)(C)C)c1O
inactive: [1] | [2] | [5] | [15] | [18] | [9] | [10] | [11] | [12]
active: [19] 13.7 µM | [8] 6.11 µM | [13] 3.06 µM

CC[C@H](C)[C@H]1O[C@]2(C=C[C@@H]1C)C[C@@H]1C[C@@H](C/C=C(\C)[C@@H](O[C@H]3C[C@H](OC)[C@@H](O[C@H]4C[C@H](OC)[C@@H](O)[C@H](C)O4)[C@H](C)O3)[C@@H](C)/C=C/C=C3\CO[C@@H]4[C@H](O)C(C)=C[C@@H](C(=O)O1)[C@]34O)O2
inactive: [1] | [2] | [4] | [5] | [15] | [16] | [9] | [10] | [12]
active: [6] 32.2 µM | [19] 36.1 µM | [8] 22.8 µM | [11] 36.1 µM | [13] 16.1 µM

CC(=O)c1cc(C(C)(C)C)cc2c1CCC2(C)C
inactive: [1] | [2] | [3] | [14] | [5] | [15] | [18] | [6] | [19] | [8] | [9] | [10] | [11] | [17] | [12]

CCN(CC)c1c([N+](=O)[O-])cc(C(F)(F)F)c(N)c1[N+](=O)[O-]
active: [14] 17.4 µM | [4] 6.92 µM | [7] 27.3 µM | [13] 9.69 µM
inactive: [1] | [2] | [5] | [15] | [6] | [19] | [9] | [10] | [11] | [17] | [12]

ClCc1ccccc1CCl
inactive: [1] | [2] | [3] | [4] | [5] | [15] | [18] | [6] | [19] | [8] | [9] | [10] | [11] | [17] | [12] | [13]

O=C(CBr)c1ccc(O)cc1
inactive: [1] | [2] | [3] | [5] | [15] | [18] | [6] | [19] | [9] | [10] | [11] | [17] | [12]
active: [13] 54.5 µM

CC(C)(C)c1ccc(CSc2cnn(C(C)(C)C)c(=O)c2Cl)cc1
inactive: [1] | [2] | [5] | [15] | [18] | [9] | [10] | [12]
active: [14] 0.0389 µM | [4] 7.76 µM | [19] 0.0686 µM | [8] 0.0154 µM

Clc1ccc(CCC(Cn2ccnc2)Sc2c(Cl)cccc2Cl)cc1 (stereo not given)
inactive: [2] | [5] | [15] | [6] | [19] | [16] | [9] | [10] | [11] | [17] | [12]
active: [13] 2.98 µM

CC(C)OC(=S)S
active: [11] 30.6 µM | [17] 61.1 µM
inactive: [1] | [2] | [5] | [15] | [18] | [6] | [19] | [8] | [9] | [10] | [12]
